Source: PubChem BioAssay
USP30 inh = inhibitors of human USP30 deubiquitinase; Q70CQ3; purified USP30, Ub-rhodamine cleavage fluorescence; inhibition, % at 25 µM; 47,000 compounds, 5.3% hits; AID 1645860
USP17 inh = inhibitors of human USP17 deubiquitinase. A8MUK1. purified USP17, Ub-rhodamine cleavage fluorescence, 3 h. inhibition, % at 50 µM. 47,000 compounds, 6.5% hits. AID 1645855
USP28 block = human USP28 deubiquitinase inhibition. purified USP28, Ub-rhodamine cleavage fluorescence, 30 min. 47,000 compounds, 3% hits. inhibition, % at 25 µM. Q96RU2
Numbers without * were called inactive; i = inactive; x = no result given. This is a sample that favours compounds with a hit; in the whole collection about 11% have one here. No stated cut-off is given here; in the data, active means inhibition above about 30%; inactive means the rest.

SMILES	USP30 inh	USP17 inh	USP28 block
CC(=O)C1=C(C)Nc2nc3ccccc3n2C1c1ccco1 (configuration not stated)	-417	27	-28
O=C(Cc1nnc(-c2cnccn2)o1)Nc1ccc(C(F)(F)F)cc1	4	15	15
Fc1cc(F)c2[nH]cc(-c3nnnn3-c3ccc4ccccc4c3)c2c1	71*	x	45*
Cc1cccc(C2NC(=O)c3c(sc4c3CCC(C)C4)N2)c1O (configuration not stated)	-21	11	-9
O=C1COc2ccc(C(=O)COC(=O)C3(c4ccc(F)cc4)CCCC3)cc2N1	11	9	3
Cc1cc(C)cc(NC(=O)N2CCC(c3nnc(-c4ccccc4)o3)CC2)c1	35*	14	14
Cc1nc(N2CCCC2)cc(N2CCN(C(=O)c3cccs3)CC2)n1	9	-25	8
Cc1cc(C(=O)N2CC[C@@H]3CN(Cc4ccc(Cl)cc4)S(=O)(=O)[C@@H]3CC2)no1	-29	-18	-9
c1cc(Oc2cccc3ccccc23)cc(Oc2cccc3ccccc23)c1	-18	-18	-9
COc1ccc(S(=O)(=O)N2CCN(C(=O)c3cccnc3)CC2)cc1	2	-9	-3
Cc1noc(C)c1Cc1ccc(C(=O)NCc2ccc3c(c2)OCO3)o1	2	0	-6
O=C(CCc1nc(-c2cccnc2)no1)Nc1ccc(Cl)cc1	-23	-21	-8
O=C(c1cccc2c1C(=O)N(C1CCCCC1)C2)N1CCN(c2ccccn2)CC1	-46	-23	-8
CCOc1ccccc1NC(=O)COC(=O)CCCc1c[nH]c2ccccc12	-27	-14	-6
O=C(NCC1CC1)c1cc2c(nc1NCC1CC1)CCNCC2	-2	-28	-25
CC(=O)c1ccc(NC(=O)CN(CC(=O)Nc2ccc(C(C)=O)cc2)S(=O)(=O)c2ccc(C)cc2C)cc1	-39	32*	-3
COc1ccc(-n2ccnc(SCc3ccc(Cl)cc3)c2=O)cc1	15	33*	36*
CCc1nc(-c2ccc(-c3noc(-c4cnccn4)n3)cc2)cs1	-16	-13	-5
O=S(=O)(c1ccc2c(c1)OCCO2)N1CCC(N2CCCCC2)CC1	-19	4	-19
Cc1cc2c(cc1S(=O)(=O)N1CCCC(C)C1)OCC(=O)N2 (configuration not stated)	x	41*	x
Cc1ccc(N(CC(=O)N2CCN(c3cccc(Cl)c3)CC2)S(=O)(=O)c2c(C)nn(C)c2C)cc1	-46	-12	-17
CCNC(=O)CN1C(=O)CCCc2cc(S(=O)(=O)N3CCC(C)CC3)ccc21	11	4	3
Cc1ccc(CNC(=O)C2CCCN(S(=O)(=O)N(C)C3CCCCC3)C2)cc1 (configuration not stated)	i	0	-7
O=C(c1nnc(-c2cc(S(=O)(=O)N3CCCCCC3)c[nH]2)o1)N1CCCC1	30	21	6
CC(=O)N1CCc2cc(S(=O)(=O)NC(Cc3ccccc3)C(=O)NCc3ccc4c(c3)OCO4)ccc21 (configuration not stated)	54*	56*	52*
SMILES	USP30 inh	USP17 inh	USP28 block
COc1ccc(CNC(=O)c2c[nH]c3ncccc23)c(OC)c1	-2	13	6
CC(C)Cc1nc2sc3c(SCC(=O)Nc4ccc(Cl)cc4)ncnc3c2c2c1CCC2	9	13	3
CC(C)C(=O)O[C@H]1[C@H](C)C(=O)O[C@@H](C)[C@@H](NC(=O)c2cccc(NC=O)c2O)C(=O)O[C@@H]1C	35*	45*	18
COc1ccc(NC(=O)CN2CCN(c3ccc(C(C)=O)cc3)CC2)cc1S(=O)(=O)N1CCCCC1	54*	36*	10
O=C(/C=C/c1ccccc1)N(Cc1ccc2c(c1)OCO2)C1CCCC1	24	17	9
CC1CCN(C(=O)Nc2ccc(-c3noc(C4CCC4)n3)cc2)CC1	-6	-4	-6
CC(=O)c1cccc(NC(=O)CSc2[nH]c(=O)ncc2C)c1	6	-17	3
Cc1c(C(=O)NCC2CCCO2)nnn1-c1cccc(Cl)c1 (configuration not stated)	-9	-23	-10
CCc1nc(SCC(=O)Nc2ccc(Cl)cc2Cl)c2oc3ccccc3c2n1	-45	3	1
Cc1cccc2cc3c(nc12)N(C(=O)C1CC1)CC3	-51	35*	3
O=C(Nc1ccc(N2CCN(Cc3ccc(F)cc3)C2=O)nc1)c1ccc2c(c1)OCO2	-19	24	-5
Cc1ccc(-c2nc(NC(=O)c3c(-c4ccccc4)noc3C)sc2C)cc1Cl	-8	-5	5
O=C(Nc1nnc(C2CC2)s1)c1ccc(OCC2CCCO2)cc1 (configuration not stated)	-9	64*	0
CC(C)Cc1ccc(C(C)C(=O)N2CC(=O)Nc3ccccc32)cc1 (configuration not stated)	19	0	3
Nc1c(-c2ccncc2)nsc1C(=O)NCc1ccccc1F	-13	-51	0
Cn1nc(C(=O)N2CCCC2)c2c1CCN(C(=O)CCC(=O)NCc1ccccc1F)C2	-9	x	-1
Cc1cccc(C(=O)Nc2c(C)nc3ccccn3c2=O)c1	15	14	6
CN(C)C(=O)N1Cc2ccccc2C2(CCNCC2)C1	31*	22	16
COc1ccc(CCNC(=O)Cn2c(=O)n(-c3ccc(CC(=O)NCCc4ccccc4)cc3)c(=O)c3ccccc32)cc1OC	-41	10	-7
Cc1cccc(NC(=O)[C@@H]2CCCN2C2=NS(=O)(=O)c3ccccc32)c1C	32*	35*	0
COc1ccc(C(NS(=O)(=O)c2ccc(S(=O)(=O)N3CCOCC3)cc2)c2ccccc2)cc1 (configuration not stated)	36*	9	12
COC(=O)c1ccc2c(=O)n(CCCCCC(=O)NCCc3ccc(OC)c(OC)c3)c(=O)[nH]c2c1	46*	25	29
O=C(c1ccc(Cl)cc1)N(c1ccccn1)C1CCCCC1	81*	87*	48*
O=C(c1ccc(N2CCCN(Cc3ccccc3)C2=O)cc1)N1CCC(O)CC1	4	-3	0
CCN(Cc1ccncc1)C(=O)c1cc2ccccc2oc1=O	-33	7	0
SMILES	USP30 inh	USP17 inh	USP28 block
CC(CCc1ccccc1)NC(=O)C(=O)c1cn(CC(=O)N2CCOCC2)c2ccccc12 (configuration not stated)	50*	44*	9
O=C(Nc1ccc2ccccc2n1)c1ccccc1Cl	17	20	20
Cc1ccc(NC(=O)Cn2c(C)ncc(C(=O)NC3CCCC3)c2=O)c(C)c1	1	5	0
O=C(CC1CCCC1)N1CCCC(c2nn(CCOc3ccccc3)c3nccnc23)C1 (configuration not stated)	23	15	18
CCOc1ccc(C(CC(=O)Nc2cc(C)ccn2)N2Cc3ccccc3C2=O)cc1OC (configuration not stated)	34*	44*	5
Cc1c(-c2nnc(-c3ccccn3)o2)nnn1-c1cccc(Cl)c1	70*	11	94*
CCOc1ccc2[nH]c(=O)c(-c3nc4cc(C)ccn4c3NC(C)(C)C)cc2c1	-103	-11	-143
CC(C)CCCCCCCCCCCC(=O)O	47*	43*	14
COc1ccccc1-c1nc(-c2cn(-c3ccccc3)nn2)no1	26	15	17
Cc1ccccc1C(=O)N1CCCn2cnc(COC(C)C)c2C1	-11	2	-9
